About 4,100 (73%) of roughly 5,600 compounds were called active. About 4% were inconclusive and are not listed. So high a share suggests a set chosen from earlier hits. Only a sample is shown. Unmarked numbers belong to inactive results.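 How the source made its calls: active means mean replicate inhibition above about 95% and at least 55% of replicates individually reaching it (limit read from the data); inconclusive means only one of the two criteria is met; inactive means neither criterion is met.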

This assay can be described thus: T. cruzi intracellular proliferation inhibitors, confirmation, cell-based, NIH3T3 host, beta-gal parasite, luminescence, cherry-pick (AID 651739). The conditions noted are these: T. cruzi beta-gal in NIH3T3, GalScreen luminescence, 90 h; at 8.35 µM; stronger effect = higher value.
For orientation: inhibition means the relative decrease from the control value, in per cent. On to `COc1ccc(NC(=O)N2CC[C@@H]3[C@@H](CO)N(C)c4ccc(-c5cccc(F)c5)cc4[C@@H]32)cc1`, for which the inhibition was 100% (active).

With `CCC(=O)N1CC[C@@H]2[C@@H](CO)N(C)c3ccc(-c4cccc(OC)c4)cc3[C@@H]21`, the inhibition was 99.1% (active).

For `COc1ccc(NC(=O)N(C)C[C@@H]2OCCCC[C@@H](C)Oc3ccc(NS(=O)(=O)c4ccc(Cl)cc4)cc3C(=O)N([C@H](C)CO)C[C@H]2C)cc1`, the inhibition is 104% (active).

For the compound `O=S(=O)(Cc1ccccc1)N1CCCCN2[C@@H](CO)[C@H](c3ccc(-c4ccccc4)cc3)[C@@H]2C1`, the inhibition was 97.9% (active).

Regarding `COCC#Cc1ccc([C@@H]2[C@H](CO)N3CCCCN(C(=O)CN(C)C)C[C@@H]23)cc1`, the inhibition was 57.7%.

For `C[C@H](CO)N1C[C@H](C)[C@H](CN(C)Cc2ccc(C(F)(F)F)cc2)OCCCC[C@H](C)Oc2ccc(NS(=O)(=O)c3ccc(Cl)cc3)cc2C1=O`, the inhibition is 91.8%.

As for `COc1ccc(C#Cc2ccc([C@@H]3[C@@H](CO)N4CCCCN(C(=O)c5ccncc5)C[C@@H]34)cc2)cc1`, the inhibition is 80.6%.

With `CC(C)(O)C#Cc1ccc([C@@H]2[C@H](CO)N3CCCCN(C(=O)c4cccc(F)c4)C[C@@H]23)cc1`, the inhibition is 76.7%.

With `O=C(C1CCCC1)N1CCCCN2[C@@H](CO)[C@H](c3ccc(-c4cccc(F)c4)cc3)[C@@H]2C1`, the inhibition is 112% (active).

With `CCCC#Cc1ccc([C@@H]2[C@@H](C#N)N(C(=O)C3CCCC3)[C@@H]2CO)cc1`, the inhibition was 107% (active).

Consider `C[C@@H]1CN([C@H](C)CO)S(=O)(=O)c2ccc(C#C[C@@H](C)O)cc2O[C@@H]1CN(C)Cc1ccc(-c2ccccc2)cc1`, for which the inhibition was 96.5% (active).

On to `CCC(=O)N1CCCCN2[C@H](C1)[C@@H](c1ccc(/C=C/c3ccccc3)cc1)[C@@H]2CO`, for which the inhibition is 102% (active).

Consider `C[C@@H]1CN([C@H](C)CO)C(=O)c2cccc(NC(=O)NC3CCCCC3)c2O[C@H]1CN(C)Cc1ccc(C(F)(F)F)cc1`, for which the inhibition was 89.1%.

For `CC(C)NC(=O)N1[C@H](C#N)[C@H](c2ccc(C#CC3CCCCC3)cc2)[C@H]1CO`, the inhibition was 105% (active).

Consider `C[C@H](CO)N1C[C@H](C)[C@@H](CN(C)S(=O)(=O)c2ccccc2F)Oc2ncc(C#Cc3ccccc3F)cc2C1=O`, for which the inhibition was 106% (active).

Consider `C[C@@H]1CN([C@@H](C)CO)S(=O)(=O)c2ccc(-c3ccncc3)cc2O[C@@H]1CN(C)C(=O)Nc1ccc(F)cc1`, for which the inhibition was 100% (active).

On to `C[C@H](CO)N1C[C@H](C)[C@@H](CN(C)C(=O)Nc2ccnc(N3CCOCC3)c2)OCc2ccccc2-c2ccccc2C1=O`, for which the inhibition was 100% (active).

For `O=C(CN1CCOCC1)N1CCCCN2[C@@H](CO)[C@H](c3ccc(-c4ccccc4)cc3)[C@@H]2C1`, the inhibition is 81.6%.

Take `O=C(Cc1ccccc1)N1CC[C@H]2[C@H](CO)Nc3ccc(-c4ccccc4F)cc3[C@H]21`: the inhibition was 103% (active).

For the compound `O=C(Nc1cc(Cl)cc(Cl)c1)N[C@H]1CC[C@@H](CCNS(=O)(=O)c2cccc(F)c2)O[C@H]1CO`, the inhibition is 113% (active).

On to `COc1ccc(S(=O)(=O)Nc2ccc3c(c2)C(=O)N([C@H](C)CO)C[C@H](C)[C@H](CN(C)Cc2ccc(C(F)(F)F)cc2)O3)cc1`, for which the inhibition was 106% (active).

As for `C[C@H]1CCCCO[C@@H](CN(C)C(=O)NC2CCCCC2)[C@@H](C)CN([C@@H](C)CO)C(=O)c2cc(NS(=O)(=O)c3ccc(Cl)cc3)ccc2O1`, the inhibition is 103% (active).

As to `C[C@H](O)C#Cc1ccc([C@@H]2[C@H]3CN(S(=O)(=O)c4ccccc4)CCCCN3[C@H]2CO)cc1`, the inhibition was 32.8%.

In the case of `C[C@@H]1CN([C@@H](C)CO)C(=O)Cc2cc(NC(=O)C3CCCCC3)ccc2O[C@@H]1CN(C)Cc1ccc(C(=O)Nc2ccccc2N)cc1`, the inhibition is 103% (active).

Regarding `O=C(c1ccncc1)N1CCCCN2[C@H](CO)[C@H](c3ccc(-c4ccccc4)cc3)[C@H]2C1`, the inhibition is 105% (active).

As for `O=C(C1CC1)N1CCCCN2[C@H](CO)[C@H](c3ccc(-c4cccc(F)c4)cc3)[C@H]2C1`, the inhibition is 99.1% (active).

Consider `O=C(c1ccc(F)cc1)N1CCCCN2[C@H](C1)[C@@H](c1ccc(C#CC3(O)CCCC3)cc1)[C@@H]2CO`, for which the inhibition is 45.9%.

`OC[C@@H]1Nc2ccc(-c3cccc(F)c3)cc2[C@H]2[C@@H]1CCN2Cc1ccncc1`: the inhibition is 114% (active).

Regarding `C[C@H](CO)N1C[C@H](C)[C@H](CN(C)Cc2cccnc2)Oc2cc(C#CC3CCCC3)ccc2S1(=O)=O`, the inhibition is 108% (active).

Consider `COc1cccc(S(=O)(=O)Nc2ccc3c(c2)[C@H]2C[C@H](CC(=O)NCc4ccc(Cl)cc4)O[C@H](CO)[C@H]2O3)c1`, for which the inhibition was 104% (active).

As for `O=C(c1cccc(F)c1)N1CC[C@@H]2[C@@H](CO)Nc3ccc(C#Cc4cccc(F)c4)cc3[C@@H]21`, the inhibition is 106% (active).

As for `C[C@H](CO)N1C[C@H](C)[C@H](CN(C)S(=O)(=O)c2cccc(F)c2)Oc2ncc(/C=C/c3ccccc3)cc2C1=O`, the inhibition is 102% (active).

`C[C@H](CO)N1C[C@H](C)[C@H](CN(C)C(=O)Nc2ccc3c(c2)OCO3)Oc2ncc(C#Cc3cccc(F)c3)cc2C1=O`: the inhibition is 85.5%.

For `COc1ccccc1-c1ccc2c(c1)O[C@@H](CN(C)C)[C@H](C)CN([C@H](C)CO)S2(=O)=O`, the inhibition is 22.8%.

`COc1ccc(CN(C)C[C@H]2OCCCC[C@H](C)Oc3ccc(NC(=O)Nc4ccc5c(c4)OCO5)cc3C(=O)N([C@H](C)CO)C[C@@H]2C)cc1`: the inhibition is 100% (active).

Take `Cc1cccc(-c2ccc([C@H]3[C@@H](CO)N4CCCCN(Cc5cncnc5)C[C@H]34)cc2)c1`: the inhibition is 84.9%.

As for `C[C@@H]1CCCCO[C@H](CN(C)Cc2ccc(Cl)c(Cl)c2)[C@H](C)CN([C@@H](C)CO)C(=O)c2cc(NC(=O)C3CCCCC3)ccc2O1`, the inhibition is 97.4% (active).

On to `COc1ccc(NC(=O)Nc2ccc3c(c2)C(=O)N([C@H](C)CO)C[C@@H](C)[C@H](CN(C)Cc2ccc(Cl)c(Cl)c2)OCCCC[C@@H](C)O3)cc1`, for which the inhibition is 98.8% (active).

`O=S(=O)(Cc1ccccc1)N1CCCCN2[C@@H](CO)[C@H](c3ccc(-c4cccnc4)cc3)[C@@H]2C1`: the inhibition was 97.7% (active).

For the compound `C/C=C/c1ccc([C@H]2[C@H]3CN(S(=O)(=O)c4ccccc4)CCCCN3[C@H]2CO)cc1`, the inhibition is 105% (active).

The values above are taken from PubChem BioAssay AID651739 (Broad Institute, 2012).
